Source: PubChem BioAssay (EPA / NIEHS)
Results filed as inconclusive are left out. Calls of active or inactive are those of the source. The calls were made as follows, unless noted: active = hit-call score of the fitted dose curve at least 0.9, where 1 is the maximum; inactive = score below 0.9.

Legend:
[1] = read-out: Signal transducer and activator of transcription 3 (Homo sapiens) (UniProt P40763); assay: LTEA_HepaRG_STAT3: Life Technologies and Expression Analysis (LTEA) Assay for Signal transducer and activator of transcription (STAT3) using HepaRG (AID 2283529); settings: mRNA level, 48 h; actives raise or lower the signal
How it was run: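 Differentiated HepaRG cells, serum-free induction medium, dosed 48 h in duplicate, 8 half-log concentrations from 100 uM in 0.5% DMSO. STAT3 mRNA by qRT-PCR, normalised to ACTB, GAPDH, POLR2A; bidirectional fit versus DMSO.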

[2] = read-out: solute carrier (SLCO1B1), SLCO1B1 (gene 10599); assay: LTEA_HepaRG_SLCO1B1: Life Technologies and Expression Analysis (LTEA) Assay for solute carrier (SLCO1B1) using HepaRG (AID 2283530); settings: mRNA level, 48 h; actives raise or lower the signal
How it was run: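 SLCO1B1 transcript levels were quantified by TaqMan qRT-PCR using three housekeeping genes for normalization. This followed 48 h chemical exposure (100 uM top, half-log, 8 points, 0.5% DMSO) of HepaRG liver cells, with gain or loss fitted relative to DMSO.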

[3] = read-out: sulfotransferase 2A1 (SULT2A1), SULT2A1 (gene 6822); assay: LTEA_HepaRG_SULT2A1: Life Technologies and Expression Analysis (LTEA) Assay for sulfotransferase 2A1 (SULT2A1) using HepaRG (AID 2283531); settings: mRNA level, 48 h; actives raise or lower the signal
How it was run: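 Expression change of SULT2A1, by qRT-PCR with three housekeeping-gene normalization, was scored bidirectionally versus DMSO. Cells: differentiated HepaRG, dosed in duplicate for 48 h across 8 points, highest 100 µM, half-log dilution, 0.5% DMSO.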

[4] = read-out: Transforming Growth Factor (TGFA), TGFA (gene 7039); assay: LTEA_HepaRG_TGFA: Life Technologies and Expression Analysis (LTEA) Assay for Transforming Growth Factor (TGFA) using HepaRG (AID 2283532); settings: mRNA level, 48 h; actives raise or lower the signal
How it was run: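 Differentiated HepaRG cells exposed 48 hours in serum-free induction medium, 0.5% DMSO vehicle, 8-point half-log series from 100 uM, in duplicate. TGFA mRNA by TaqMan qRT-PCR, normalised to ACTB, GAPDH, POLR2A; bidirectional fit versus DMSO.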

[5] = read-out: Transforming Growth Factor (TGFB1), TGFB1 (gene 7040); assay: LTEA_HepaRG_TGFB1: Life Technologies and Expression Analysis (LTEA) Assay for Transforming Growth Factor (TGFB1) Transporter using HepaRG (AID 2283533); settings: mRNA level, 48 h; actives raise or lower the signal
How it was run: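 TGFB1 transcript measured by qRT-PCR with normalisation to three housekeeping genes (ACTB, GAPDH, POLR2A); human HepaRG line treated in duplicate for 48 hr with an 8-point series topping at 100 uM, 0.5% DMSO vehicle, bidirectionally fitted.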

TIMP1, TIMP1 (gene 7076) = assay: LTEA_HepaRG_TIMP1: Life Technologies and Expression Analysis (LTEA) Assay for TIMP1 using HepaRG (AID 2283534); settings: mRNA level, 48 h; actives raise or lower the signal
How it was run: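 Bidirectional change in TIMP1 transcript versus 0.5% DMSO, measured by TaqMan qRT-PCR with three housekeeping genes for normalization. HepaRG human liver cells dosed 48 h in duplicate, top concentration 100 uM with half-log dilutions.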

[6] = read-out: Tumor necrosis factor receptor 1 (TNFRSF1A), TNFRSF1A (gene 7132); assay: LTEA_HepaRG_TNFRSF1A: Life Technologies and Expression Analysis (LTEA) Assay for Tumor necrosis factor receptor 1 (TNFRSF1A) using HepaRG (AID 2283535); settings: mRNA level, 48 h; actives raise or lower the signal
How it was run: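 mRNA measured by qRT-PCR (TaqMan, Fluidigm arrays) against ACTB/GAPDH/POLR2A housekeepers after 48 h chemical exposure of HepaRG cells. Top concentration 100 uM, half-log 8-point series, duplicates; vehicle 0.5% DMSO, both fit directions.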

[7] = read-out: Thyroid Hormone Responsive (THRSP), THRSP (gene 7069); assay: LTEA_HepaRG_THRSP: Life Technologies and Expression Analysis (LTEA) Assay for Thyroid Hormone Responsive (THRSP) using HepaRG (AID 2283536); settings: mRNA level, 48 h; actives raise or lower the signal
How it was run: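 Differentiated HepaRG cells treated 48 h in serum-free induction medium with 8 half-log concentrations up to 100 uM (0.5% DMSO), duplicates. THRSP mRNA by TaqMan qRT-PCR normalised to ACTB, GAPDH, POLR2A; bidirectional fit versus DMSO.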

[8] = read-out: Cellular tumor antigen p53 (Homo sapiens) (UniProt P04637); assay: LTEA_HepaRG_TP53: Life Technologies and Expression Analysis (LTEA) Assay for Tumor Protein P53 (TP53) using HepaRG (AID 2283537); settings: mRNA level, 48 h; actives raise or lower the signal
How it was run: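 HepaRG, 48 h exposure, top 100 uM, half-log 8-point, 0.5% DMSO vehicle, duplicates. Read: TP53 mRNA by TaqMan qRT-PCR, normalised to ACTB/GAPDH/POLR2A; bidirectional fit vs DMSO.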

[9] = read-out: UDP glucuronosyltransferase (UGT1A1), UGT1A1 (gene 54658); assay: LTEA_HepaRG_UGT1A1: Life Technologies and Expression Analysis (LTEA) Assay for UDP glucuronosyltransferase (UGT1A1) using HepaRG (AID 2283538); settings: mRNA level, 48 h; actives raise or lower the signal
How it was run: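 Differentiated human HepaRG cells in serum-free induction medium were exposed in duplicate for 48 h to eight half-log concentrations up to 100 uM in 0.5% DMSO. UGT1A1 mRNA was quantified by TaqMan qRT-PCR, normalized to ACTB, GAPDH and POLR2A, and fitted bidirectionally against DMSO.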

[10] = read-out: UDP glucuronosyltransferase (UGT1A6), UGT1A6 (gene 54578); assay: LTEA_HepaRG_UGT1A6: Life Technologies and Expression Analysis (LTEA) Assay for UDP glucuronosyltransferase (UGT1A6) using HepaRG (AID 2283539); settings: mRNA level, 48 h; actives raise or lower the signal
How it was run: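 Expression was quantified by TaqMan qRT-PCR on Fluidigm arrays with ACTB/GAPDH/POLR2A normalization and bidirectional fitting against 0.5% DMSO. HepaRG cells (~100,000/well) were treated in duplicate for 48 h at eight half-log concentrations up to 100 uM in serum-free induction medium.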

[11] = read-out: X-box binding protein 1 (XBP1), XBP1 (gene 7494); assay: LTEA_HepaRG_XBP1: Life Technologies and Expression Analysis (LTEA) Assay for X-box binding protein 1 (XBP1) using HepaRG (AID 2283540); settings: mRNA level, 48 h; actives raise or lower the signal
How it was run: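 XBP1 transcript by qRT-PCR (housekeeping-normalized: ACTB, GAPDH, POLR2A) after 48 h chemical treatment of HepaRG cells, 8-point half-log series topping at 100 uM, vehicle 0.5% DMSO. Gain and loss of signal fitted relative to DMSO.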

[12] = LTEA_HepaRG_LDH_cytotoxicity: Cytotoxicity Assessment in the Life Technologies and Expression Analysis (LTEA) Assay (AID 2283563; active = hit-call score of the fitted dose curve at least 0.9, where 1 is the maximum)
How it was run: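 LDH release into culture medium read after 48 h chemical treatment of HepaRG cells. Duplicate wells, eight-point half-log series topping at 100 uM, 0.5% DMSO vehicle and baseline.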

[13] = Tanguay_ZF_120hpf_MORT_legacy: (Legacy) Oregon State University Tanguay Lab 120 Hour Post-fertilization zebrafish Assay for Mortality (AID 2283633; active = hit-call score of the fitted dose curve at least 0.9, where 1 is the maximum)
How it was run: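 Static waterborne exposure from 6 to 120 hpf at 28C of single dechorionated wild-type (5D) embryos per well, 0.64% DMSO final. Death recorded present/absent by brightfield at 24 and 120 hpf.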

[14] = Tanguay_ZF_120hpf_YSE_legacy: (Legacy) Oregon State University Tanguay Lab 120 Hour Post-fertilization zebrafish Assay for Yolk Sac Edema (AID 2283634; active = hit-call score of the fitted dose curve at least 0.9, where 1 is the maximum)
How it was run: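 Presence or absence of yolk sac edema was recorded at 120 hpf in surviving larvae. These were wild-type Tropical 5D embryos, chorion removed at 4 hpf, held in static exposure at 28C from 6 hpf with 0.64% DMSO vehicle.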

[15] = Tanguay_ZF_120hpf_AXIS_legacy: (Legacy) Oregon State University Tanguay Lab 120 Hour Post-fertilization zebrafish Assay for Body Axis Malformation (AID 2283635; active = hit-call score of the fitted dose curve at least 0.9, where 1 is the maximum)
How it was run: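 Binary scoring of axis defects at 120 hpf under brightfield, fitted positive versus DMSO. Tropical 5D embryos, chorion removed by pronase at 4 hpf, were singly exposed in sealed, dark plates at 28C from 6 hpf; DMSO 0.64% final.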

[16] = Tanguay_ZF_120hpf_EYE_legacy: (Legacy) Oregon State University Tanguay Lab 120 Hour Post-fertilization zebrafish Assay for Eye Malformation (AID 2283636; active = hit-call score of the fitted dose curve at least 0.9, where 1 is the maximum;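 also: binary presence or absence of eye malformation scored by brightfield in 120 hpf larvae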)
How it was run: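 Dechorionated Tropical 5D zebrafish embryos, one per well from 6 hpf, static exposure to 120 hpf at 28C, 0.64% DMSO. Eye malformation scored present/absent by brightfield; dead embryos not scored.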

[17] = Tanguay_ZF_120hpf_SNOU_legacy: (Legacy) Oregon State University Tanguay Lab 120 Hour Post-fertilization zebrafish Assay for Snout Malformation (AID 2283637; active = hit-call score of the fitted dose curve at least 0.9, where 1 is the maximum)
How it was run: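 Dechorionated tropical 5D wild-type zebrafish embryos exposed statically from 6 to 120 hpf at 28C, one per well, in 0.64% DMSO. Snout malformation scored as present/absent by brightfield at 120 hpf; dead embryos not scored.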

[18] = Tanguay_ZF_120hpf_JAW_legacy: (Legacy) Oregon State University Tanguay Lab 120 Hour Post-fertilization zebrafish Assay for Jaw Malformation (AID 2283638; active = hit-call score of the fitted dose curve at least 0.9, where 1 is the maximum)
How it was run: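 Binary jaw-malformation call at 120 hpf by brightfield microscopy. Embryos (Tropical 5D strain, chorion removed at 4 hpf) were dosed statically at 6 hpf, one per well, at 28C with 0.64% DMSO. Embryos that died were not scored.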

[19] = Tanguay_ZF_120hpf_OTIC_legacy: (Legacy) Oregon State University Tanguay Lab 120 Hour Post-fertilization zebrafish Assay for Otic Vesicle Malformation (AID 2283639; active = hit-call score of the fitted dose curve at least 0.9, where 1 is the maximum)
How it was run: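 Tropical 5D wild-type zebrafish embryos were exposed statically in sealed, foil-covered plates at 28C until 120 hpf, with 0.64% (vol/vol) DMSO final. Otic vesicle malformation was scored present/absent by brightfield microscopy, with DMSO as baseline.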

Measured: outcome

Signal transducer and activator of transcription 3 (Homo sapiens), sequence (P40763 whole entry, looked up): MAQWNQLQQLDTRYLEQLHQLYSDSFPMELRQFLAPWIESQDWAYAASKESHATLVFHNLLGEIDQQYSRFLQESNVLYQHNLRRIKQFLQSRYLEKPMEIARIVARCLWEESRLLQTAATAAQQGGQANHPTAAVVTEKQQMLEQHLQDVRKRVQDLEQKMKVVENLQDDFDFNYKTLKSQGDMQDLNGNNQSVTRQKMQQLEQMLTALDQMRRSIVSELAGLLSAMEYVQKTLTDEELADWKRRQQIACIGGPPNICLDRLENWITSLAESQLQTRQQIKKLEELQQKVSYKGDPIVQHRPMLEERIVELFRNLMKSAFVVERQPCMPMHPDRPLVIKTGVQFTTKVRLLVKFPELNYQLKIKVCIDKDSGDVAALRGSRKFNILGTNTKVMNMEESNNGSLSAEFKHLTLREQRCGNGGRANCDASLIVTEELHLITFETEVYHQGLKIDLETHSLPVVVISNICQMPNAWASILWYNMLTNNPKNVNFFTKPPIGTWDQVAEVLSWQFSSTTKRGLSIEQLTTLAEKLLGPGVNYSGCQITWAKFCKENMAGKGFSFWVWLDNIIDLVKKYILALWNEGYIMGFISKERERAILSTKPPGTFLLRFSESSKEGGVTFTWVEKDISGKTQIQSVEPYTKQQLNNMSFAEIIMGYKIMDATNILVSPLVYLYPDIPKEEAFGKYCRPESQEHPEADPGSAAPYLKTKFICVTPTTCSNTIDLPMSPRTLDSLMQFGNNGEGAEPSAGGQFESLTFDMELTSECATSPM
Cellular tumor antigen p53 (Homo sapiens), sequence (P04637 whole entry, looked up): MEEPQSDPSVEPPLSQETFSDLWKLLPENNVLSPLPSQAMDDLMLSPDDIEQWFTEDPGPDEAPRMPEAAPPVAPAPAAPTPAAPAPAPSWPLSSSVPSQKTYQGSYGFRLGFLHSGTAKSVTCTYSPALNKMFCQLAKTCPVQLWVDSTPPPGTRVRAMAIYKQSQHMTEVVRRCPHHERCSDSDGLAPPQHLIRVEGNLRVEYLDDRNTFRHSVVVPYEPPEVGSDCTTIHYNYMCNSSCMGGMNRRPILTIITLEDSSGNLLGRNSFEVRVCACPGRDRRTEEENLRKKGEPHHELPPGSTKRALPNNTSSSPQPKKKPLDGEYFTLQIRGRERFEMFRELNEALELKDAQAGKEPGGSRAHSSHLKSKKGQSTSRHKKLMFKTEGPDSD

N#CCCCCC#N
inactive: all assays above

O=[N+]([O-])c1ccc(Cl)cc1
inactive: all assays above

O=C(CCl)c1ccccc1
inactive: all assays above
